Measured values published in PMC4336329 (PLoS ONE, 2015).
Out of some 310,000 compounds screened, about 14,000 (4.5%) showed an effect of 50% or more. The effect is printed as a negative number. The sample as a whole holds a higher share of strong results than the screen did.

What follows are molecules tested against human ether-à-go-go-related gene (hERG) potassium channel (human, UniProt Q12809) (assay: primary screen, population patch clamp on CHO cells stably expressing hERG; higher = less effect of the substance).
Sequence of human ether-à-go-go-related gene (hERG) potassium channel (Q12809 whole entry, looked up): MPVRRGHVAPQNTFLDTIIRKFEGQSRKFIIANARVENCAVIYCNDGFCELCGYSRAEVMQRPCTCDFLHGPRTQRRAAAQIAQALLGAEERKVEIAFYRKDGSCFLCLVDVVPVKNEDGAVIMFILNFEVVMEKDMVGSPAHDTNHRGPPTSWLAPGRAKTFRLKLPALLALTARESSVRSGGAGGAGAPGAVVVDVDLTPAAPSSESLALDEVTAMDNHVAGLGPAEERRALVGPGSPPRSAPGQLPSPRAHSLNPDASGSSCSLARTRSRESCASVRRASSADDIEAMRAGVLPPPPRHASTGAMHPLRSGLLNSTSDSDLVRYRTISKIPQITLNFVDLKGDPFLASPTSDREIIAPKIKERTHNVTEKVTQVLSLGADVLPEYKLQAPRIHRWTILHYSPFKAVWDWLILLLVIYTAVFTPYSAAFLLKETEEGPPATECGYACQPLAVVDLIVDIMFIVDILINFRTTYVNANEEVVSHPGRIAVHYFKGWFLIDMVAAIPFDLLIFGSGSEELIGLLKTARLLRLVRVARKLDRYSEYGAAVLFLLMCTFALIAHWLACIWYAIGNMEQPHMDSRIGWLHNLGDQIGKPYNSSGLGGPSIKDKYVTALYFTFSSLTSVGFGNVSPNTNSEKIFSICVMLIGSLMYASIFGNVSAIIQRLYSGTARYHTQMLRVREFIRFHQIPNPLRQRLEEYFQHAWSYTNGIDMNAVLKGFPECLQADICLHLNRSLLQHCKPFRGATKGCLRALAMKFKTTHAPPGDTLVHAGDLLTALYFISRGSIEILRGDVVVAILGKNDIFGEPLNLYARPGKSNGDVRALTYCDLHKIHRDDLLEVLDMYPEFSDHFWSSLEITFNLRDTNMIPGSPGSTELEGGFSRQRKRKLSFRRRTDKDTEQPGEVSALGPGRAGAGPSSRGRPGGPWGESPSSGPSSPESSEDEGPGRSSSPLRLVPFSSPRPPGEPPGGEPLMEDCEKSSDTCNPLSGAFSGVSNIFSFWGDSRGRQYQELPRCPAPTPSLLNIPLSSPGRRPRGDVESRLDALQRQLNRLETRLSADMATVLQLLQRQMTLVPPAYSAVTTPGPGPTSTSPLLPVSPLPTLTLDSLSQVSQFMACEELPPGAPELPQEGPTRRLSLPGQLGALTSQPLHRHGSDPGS
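Note: peak tail current of the secondary pulse compared with the same well before compound.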

SMILES	hERG current change (%, negative = inhibition) at 10uM [%]
COC(=O)[C@]1(C)CCC[C@@]2(C)C3CC[C@@]4(C)C[C@]3(CCC21)CC(=O)N4Cc1ccc(OC)cc1 (stereo partly shown)	7.82
Cn1ncc(Br)c1NC(=O)Nc1ccc(OC(F)(F)F)cc1	8.82
CNCC(O)C(O)C(O)C(O)CO (stereo not shown)	-0.427
CCn1c(CN2CCCCCC2=O)nnc1SCc1cnc(-c2ccccc2)s1	-19.3
CCN1CCN(C(=O)c2ccccc2N(Cc2ccccc2)S(=O)(=O)c2ccc(OC)cc2)CC1	-73.1
CCN(CC)CCn1c(SCC(=O)NCc2ccccc2)nc2c(sc3ccccc32)c1=O	-29.3
CC(C)(C)NC(=O)CN1CCC(NC(=O)C23CC4CC(CC(C4)C2)C3)CC1	28.1
N#C/C(=C\c1ccccc1[N+](=O)[O-])C(=O)NC1CCCCC1	-13.9
O=C(c1cc(=O)[nH]c2ccccc12)N1CCN(c2cccc(C(F)(F)F)c2)CC1	-27.1
O=C(CC1CCCCC1)Nc1ccccc1-c1ccccc1	6.47
CC(C(=O)N1CCN(c2ccccc2)CC1)c1ccc([N+](=O)[O-])cc1 (stereo not shown)	-42.7
Cc1cccc(C)c1NC(=S)N(CCN1CCCCCC1)Cc1ccco1	-34.9
Cc1ccccc1CCNC(=O)C1CCC(=O)N(Cc2ccc(Cl)cc2)C1 (stereo not shown)	-33.4
Cc1cccc(N2CCN(C(=O)c3ccc4c(c3)CCN4S(C)(=O)=O)CC2)c1C	-14.8
CC(Sc1nnc(-c2cccs2)n1-c1ccccc1)C(=O)NCc1ccco1 (stereo not shown)	-79.4
CC(=O)N1CCc2cc(S(=O)(=O)Nc3ccc(C)cc3)ccc21	16.9
O=C(NCC1CCCO1)c1cn(Cc2ccccc2)nc1-c1ccccc1 (stereo not shown)	-0.0253
Cc1cnc(NC(=O)CSc2ccccc2)s1	3.88
c1ccc(-c2nc(N3CCN(c4ccccc4)CC3)nc(-n3ccnc3)n2)cc1	-2.66
Cc1ccccc1CN1CCN(S(=O)(=O)c2ccc(Cl)s2)CC1	3.24
CCOc1ccc(C(O)Cn2c(=N)n(CCN3CCCCC3)c3ccccc32)cc1.Cl (stereo not shown)	-77.2
COc1ccc(C(=O)NCC(=O)OCC(=O)c2ccc3c(c2)NC(=O)CO3)cc1	-65.1
CCOC(=O)c1c(NC(=O)Nc2ccc(C)cc2)sc2c1CCN(C)C2	-47.6
CCN(CC)S(=O)(=O)c1ccc2c(c1)nc(SCC(N)=O)n2-c1ccc(OC)cc1	-77.7
Cc1ccc(-n2c(O)c(/C=N/NC(=O)c3ccncc3)c(=O)[nH]c2=O)cc1C	9.71
COc1ccc(NC(=O)/C(C#N)=C\c2cc(C)n(-c3ccc(Oc4ccc([N+](=O)[O-])cn4)cc3)c2C)cc1	10.8
CCC(=NCCCn1ccnc1)c1c(O)n(-c2ccccc2)c(=O)[nH]c1=O	7.4
CC(C)OC(=O)Cn1nnc(-c2ccccc2)n1	0.0206

SMILES	hERG current change (%, negative = inhibition) at 10uM [%]
CC(NC(=O)c1cccc(Br)c1)c1ccccc1 (stereo not shown)	-2.43
CCN(CC(=O)NCc1cccs1)C(=O)CCCOc1ccccc1	-35.2
COc1cccc(C2CC(c3c(F)cccc3Cl)n3nc(N)nc3N2)c1 (stereo not shown)	-2.6
CC(CCN1CCN(c2ccc(F)cc2)CC1)c1ccccc1 (stereo not shown)	-64.3
COc1ccc(/C=C/C(=O)N2CC(C)OC(C)C2)cc1OC (stereo not shown)	-11
CCn1cc(/C=N\NC(=O)Cc2ccc(Cl)cc2)cn1	-12
COC(C(=O)Nc1ccc(S(=O)(=O)Nc2ccc(C)c(C)c2)cc1)c1ccccc1 (stereo not shown)	15.3
Cc1occc1-c1nnc(SCC(=O)NCCc2ccccc2)n1C(C)c1ccccc1 (stereo not shown)	-31.8
CCOC(=O)c1oc2ccccc2c1CN1CCN(c2ccccc2)CC1.Cl	-26.6
O=C(O)CCCCCCCCCCP(=O)(c1ccccc1)c1ccccc1	-7.05
COCCCNC(=S)N1CCN(c2nc(-c3ccccc3)cs2)CC1	-5.55
O=C1OCCC1Sc1nc2ccccc2c(=O)n1Cc1ccccc1 (stereo not shown)	-82.4
CCCCC(=O)C1CCN(Cc2ccccc2)CC1	-34.5
CCOC(=O)C(=CNc1ncccc1C)C(=O)OCC	1.51
CC12CCC(C(=O)O)(c3nc4cc([N+](=O)[O-])ccc4nc31)C2(C)C (stereo not shown)	-1.75
CN(C)S(=O)(=O)c1cc(S(=O)(=O)N(C)C)c(Cl)cc1N	-8.31
CCN(CC(=O)NCc1ccc(Cl)cc1)C(=O)/C=C/c1ccc(Cl)c([N+](=O)[O-])c1	-67.6
O=C1c2ccccc2C(=O)C12OC2c1ccc(Cl)cc1 (stereo not shown)	6.63
COc1cccc(NC(=S)NNC(=O)CCn2cc([N+](=O)[O-])cn2)c1	-2.61
CCCn1c(SCC(=O)c2cc(OC)ccc2OC)nnc1-c1ccco1	-12.5
CCN1CCN(c2cc(C)c3cc(NC(=O)c4cccc(OC)c4)ccc3n2)CC1	-50.9
CN(Cc1nccn1C)C(=O)CC1C(=O)NCCN1Cc1ccc(F)cc1Cl (stereo not shown)	-68.9
Cc1ccccc1N=C1N=C(N)c2ccccc21	-2.13
COc1ccccc1CNC(=O)CN(C)CC(=O)Nc1cccc(F)c1	4.16
COc1cccc(Cl)c1NC(=O)N1CCN(c2ccnc3cc(Cl)ccc23)CC1	-44.1
CSc1ccc(CNc2cccc3ccccc23)cc1	2.23
CCOc1ccc2nc(N3CCCC(C(=O)NCCCN4C(C)CCCC4C)C3)sc2c1 (stereo not shown)	-54.7
